Bioassay records deposited in PubChem BioAssay by National Center for Advancing Translational Sciences (NCATS).
D1 antagonist – antagonists of human D1 dopamine receptor. actives 3.2% (n = 360,000). HEK293 TREx D1 cells, calcium flux, dopamine EC80; stronger effect = lower value. activity change, negative = inhibition, % at 10 µM. P21728; in the data active means activity change below about -30%
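Tetracycline-induced HEK293 T-REx cells with force-coupled D1 receptor were loaded with a no-wash calcium dye. Compound was added after a 10 s baseline and read kinetically for 180 s; EC80 dopamine was then added and calcium flux followed another 180 s.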
D1 PAM – potentiators of human D1 dopamine receptor. HEK293 TREx D1 cells, calcium flux, dopamine EC20 potentiation. potentiation, % at 10 µM. actives 0.036% (n = 360,000); in the data active means potentiation above about 30%
D1 agonist – activates the human D1 dopamine receptor; activation, % at 2 µM; actives 1% (n = 360,000); HEK293 T-REx D1 cells, calcium flux, agonist mode; in the data active means activation above about 30%
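Tetracycline-induced HEK293 TREx D1 cells, force-coupled to calcium signalling, were dye-loaded with a no-wash calcium kit. Compound was pin-added after a 10 s baseline. Fluorescence was read kinetically at 1 cycle/s for 180 s, with calcium rises flagged as agonism.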
Eya2 inh – Eya2 (human) phosphatase inhibition | O00167 | recombinant Eya2, OMFP fluorescence dephosphorylation (OMFP is methylfluorescein phosphate) | Potency, µM (top dose mostly 76.9 µM), hits mostly inhibitors | actives 0.006% (n = 330,000)
Target sequence (O00167 whole entry, looked up): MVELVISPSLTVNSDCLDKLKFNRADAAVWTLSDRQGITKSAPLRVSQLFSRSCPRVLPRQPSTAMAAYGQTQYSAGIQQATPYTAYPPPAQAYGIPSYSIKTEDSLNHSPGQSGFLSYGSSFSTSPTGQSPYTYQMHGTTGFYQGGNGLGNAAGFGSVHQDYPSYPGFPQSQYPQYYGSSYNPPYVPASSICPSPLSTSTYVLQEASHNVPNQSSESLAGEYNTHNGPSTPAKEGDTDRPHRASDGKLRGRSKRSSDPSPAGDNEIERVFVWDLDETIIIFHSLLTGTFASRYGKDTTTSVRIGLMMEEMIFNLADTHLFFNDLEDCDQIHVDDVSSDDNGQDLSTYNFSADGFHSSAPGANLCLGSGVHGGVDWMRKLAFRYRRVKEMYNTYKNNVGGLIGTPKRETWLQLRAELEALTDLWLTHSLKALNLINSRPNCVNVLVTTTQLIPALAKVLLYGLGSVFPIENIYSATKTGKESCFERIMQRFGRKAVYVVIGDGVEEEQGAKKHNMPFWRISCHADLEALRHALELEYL
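Eya2 (0.2 uM) preincubated 10 min at ambient with compound, then OMFP substrate added at 50 uM; 10 min reaction in 50 mM HEPES pH 7.5, 50 mM NaCl, 5 uM MgCl2, 0.05% BSA, 1 mM DTT. Fluorescence read at Ex 485/Em 525 nm.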
GALK inh – blocks human galactokinase activity; actives 0.007% (n = 270,000); Purified GALK, Kinase-Glo residual ATP luminescence; Potency, µM (doses to about 57.5 µM), most hits filed as inhibitors; AID 1868; P51570
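Human GALK (5 nM) with 35 uM ATP and 100 uM galactose in 20 mM HEPES pH 8.0, 5 mM MgCl2, 60 mM NaCl, 1 mM DTT, 0.01% BSA. After 1 h at room temperature, leftover ATP was read by Kinase-Glo Plus luminescence.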
USP2a inh – inhibitors of human ubiquitin-specific protease USP2a | Potency, µM (doses to about 38.3 µM), hits mostly inhibitors | AID 463254 | O75604 | USP2 core, Ub-CHOP2 coupled fluorogenic reporter, 485/531 | actives 0.01% (n = 330,000)
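Deubiquitinase activity read as fluorescence (485/531 nm) after Ub-CHOP2 cleavage activates the enterokinase reporter on its substrate; USP2 core 10nM, Ub-CHOP2 and substrate 25nM each, 30min compound preincubation then 60min RT; data normalized to NEM, curves fitted.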
Each line names hits and unclear results; the compound was inactive in the other large screens. Compounds with a hit are over-represented: about 3.9% of the library has one in this group of screens. Unless noted, the call rests on the fitted dose curve; in most records, active means well fitted inhibition curve with a large enough effect; inconclusive means small, poorly fitted or top-dose-only effect, or effect the other way; inactive means flat fitted curve, though single readings scatter.

Cc1cc(Cl)ccc1C(=O)C1CCCN(C(=O)c2cscn2)C1 (configuration not stated)	none
O=C(COc1ccc(Cl)cc1Cl)NC(=S)Nc1ccc(CN2CCOCC2)cc1	D1 antagonist -40 (no result: GALK inh)
Cc1c(CNC2CCCCCC2)c(C(=O)O)c(C)n1Cc1cccc(Cl)c1	none (no result: Eya2 inh, GALK inh, USP2a inh)
CC(C)Nc1ccc(Nc2ccnc3cc4ccccc4cc23)cc1	none
COc1ccc(-c2nn3c(-c4ccccc4)nnc3s2)cc1	D1 antagonist -30.6
O=C(CNC1CCCCC1)Nc1ccc(S(=O)(=O)N2CCCCC2)cc1	D1 PAM 43, D1 agonist 153
COc1ccccc1NS(=O)(=O)c1cccc(C(=O)NC2CCN(Cc3ccccc3)CC2)c1	D1 antagonist -37 (no result: GALK inh)
CCCNS(=O)(=O)c1ccc(CCC(=O)Nc2ccc3c(c2)OCO3)cc1	none
CCc1ccc(NC(=O)c2cnc(N3CCN(c4ccccn4)CC3)c3ccccc23)cc1	D1 antagonist -40
CN1c2ccccc2-c2nc(SCC(=O)Nc3ccccc3C(F)(F)F)ncc2S1(=O)=O	none (no result: Eya2 inh, GALK inh, USP2a inh)
CN(C)/C=C/C(=O)c1ccc(Cl)cc1	D1 antagonist -86.1
CC(C)N1CCN(Cc2cccn2-c2cccnc2)CC1CCO (configuration not stated)	none
CCOC(=O)C1=c2s/c(=C\c3ccncc3)c(=O)n2C(N)=C(C(=O)OC)C1c1ccncc1 (configuration not stated)	none
COc1ccc(N2CCN(c3oc(COc4ccccc4)nc3C#N)CC2)cc1	none
CN1CCN(c2ccc(NC(=O)c3ccc(-c4ccccc4F)o3)cc2)CC1	D1 antagonist -96 (no result: GALK inh)
COc1ccc(CNC(=O)C(=O)NCC(c2ccco2)S(=O)(=O)c2ccc(Cl)cc2)cc1 (configuration not stated)	none (no result: D1 antagonist, Eya2 inh, GALK inh, USP2a inh)
CC(=O)Nc1ccc(NC(=O)CSc2ccc(-c3sc(C)nc3C)nn2)cc1	none
COc1ccc2c(n1)Sc1nc3ccccc3nc1N2	D1 agonist 261.6
COc1ccc(CNCCC(c2ccccc2)c2ccc3c(c2)OCO3)cc1 (configuration not stated)	D1 agonist 133
COc1ccc(C(=O)NCCn2cc(SCc3c(F)cccc3Cl)c3ccccc32)cc1	none (no result: Eya2 inh, GALK inh, USP2a inh)
CCOC(=O)C1=C(CC)OC(N)=C(C#N)C1c1ccc(OC)c(OC)c1OC (configuration not stated)	D1 antagonist -32
O=C(CN(Cc1ccc(F)cc1)C(=O)CCC(=O)Nc1nccs1)NCc1ccccc1	D1 antagonist -91
CCOC(=O)Cc1csc(NC(=O)Nc2ccc(OC(F)(F)F)cc2)n1	D1 antagonist -36
COc1ccc(-c2c3c(=O)n(C)c(=O)n(C)c3c3n2-c2ccccc2NC3c2ccc(OC)cc2)cc1 (configuration not stated)	none (no result: Eya2 inh, GALK inh, USP2a inh)
Cc1ccc(OCC(=O)Nc2ccc3nc(SCC(=O)N4CCOCC4)sc3c2)cc1	none (no result: Eya2 inh, GALK inh, USP2a inh)
COC(=O)c1nc2n(n1)C(c1cc(OC)ccc1OC)C(C(=O)Nc1ccc(C)cc1C)=C(C)N2 (configuration not stated)	none (no result: Eya2 inh, GALK inh, USP2a inh)
Cc1ccc(C)c(NC(=O)Cn2c([N+](=O)[O-])cnc2C)c1	none
CNC(=O)C(=O)Nc1c(C)cc(C)cc1C	D1 antagonist -36
CNC(=S)N(C)/N=C1/C(=O)N(Cc2c(Cl)cccc2Cl)c2ccccc21	D1 antagonist -34 (no result: GALK inh)
NC(=O)c1ccsc1NC(=O)COC(=O)Cc1ccsc1	D1 antagonist -39
CCc1ccc(NC(=O)Cn2c(=O)c(-c3ccccc3NC(C)=O)nc3ccccc32)cc1	none (no result: Eya2 inh, GALK inh, USP2a inh)
Cn1c2c(c(=O)n(C)c1=O)C(c1ccccc1OC(F)F)C1=C(CCCC1=O)N2 (configuration not stated)	D1 antagonist -36
COc1ccc(NC(=O)c2ccc(NC(=O)CCS(=O)(=O)c3cccs3)cc2)cc1Cl	none (no result: Eya2 inh, GALK inh, USP2a inh)
CCOc1cc(NC(=S)Nc2ccccc2)c(OCC)cc1NC(=O)c1ccc(OC)cc1	Eya2 inh inconclusive (no result: D1 antagonist, D1 PAM, D1 agonist)
